The entries come from a sample that favours hits as a whole.
Pf Dd2 inh – Plasmodium falciparum Dd2 growth inhibition; P. falciparum Dd2 growth, SYBR Green, 72 h; Potency, µM (titrated, usually from 28.9 µM), for the others: at the top dose activity, negative = inhibition, actives largely listed as inhibitors; hit rate 4.3% among 120,000; active means well fitted inhibition curve with a large enough effect;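 further: plate controls were DMSO vehicle for no effect and reference drug for full effect; nearly all actives have a fitted effect of over 65% in size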
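Readout: SYBR Green fluorescence, 485 nm excitation, 535 nm emission, after ~16 h lysis at 37C. Before that, Dd2-infected red cells (2.5% hematocrit) grew 72 h with compound, 29 uM top final concentration.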
Active calls of the source: *; i = inactive; [ ] = remark or other dose. Potency means the concentration at half of the fitted maximal effect.

SMILES	Pf Dd2 inh
COc1cc(F)ccc1-c1ccnc2nc(CCc3ccccc3)nn12	i
Cc1nc(-c2c3n(c(=O)n(CC(=O)Nc4cccc(F)c4)c2=O)CCCCC3)no1	8%
O=C(Cc1c[nH]c2ncc(-c3cccc(Cl)c3)cc12)NCc1cccnc1	4.5µM*
CC(=O)N1CCC(N(Cc2ccco2)C(=O)Nc2ccc(C)c(Cl)c2)CC1	1%
Cc1cccc(N2CCN(C(=O)c3ccc4c(c3)N(C)C3CCCCCN3C4=O)CC2)c1 (stereo not drawn)	8.9µM*
COC(=O)N(C)C1CCCc2ccccc21 (stereo not drawn)	-21%[44.1 µM]
CCc1ccc2c(c1)c(=O)c(C(=O)c1ccc(C)cc1)cn2CC(=O)Nc1ccccc1C	-2%
CCOc1ccc(-n2c(-c3ccccc3)c(C)n3c4c(=O)n(C)c(=O)n(C)c4nc23)cc1	-7%
CC(=O)NCCC(=O)N1Cc2ccccc2CC2(CCN(CC3CCNC3)C2)C1 (stereo not drawn)	-12%
CCN1CCN(CC(=O)NCc2cc(N3CCOCC3)ncn2)CC1	-2%
Cc1cc(Cl)ccc1-c1ccccc1CN	8.9µM*
CC1CCC(NC(=O)CN2C(=O)NC3(CCC(C)CC3)C2=O)CC1 (stereo not drawn)	-8%
COc1cccc(NC(=O)c2sc3nc(C)c(C(=O)Nc4ccc(C)cc4C)c(-c4cccs4)c3c2N)c1	1.3µM*
COc1ccccc1CN1CC[C@H]2COC(=O)N2c2cc(C)ccc2C1	-21%[44.1 µM]
COc1ccc(CNC(=O)N2CC[C@@](O)(C3CCC3)[C@H](C)C2)cc1	-11%
CC(C)c1ccc(C(=O)N2CC(C(=O)NCCc3ccncc3)C3(CCOCC3)C2)cc1 (stereo not drawn)	-10%
CNC(=O)c1ccc(CN2CCCC(CCc3ccccc3C(F)(F)F)C2)o1 (stereo not drawn)	7.9µM*
Cc1cccc(C)c1-n1ncc(C(=O)NCc2ccc3c(c2)OCO3)c1C1CCN(C(=O)OC(C)(C)C)CC1	-31%
Cc1cccn2c(=O)c(C(=O)NCCc3ccc(Cl)cc3)cnc12	i
Cn1cccc1C(=O)N1CCC(C(=O)N2CCCCCCNC(=O)CC2)CC1	19%
COc1ccc(CCc2nnc3n2CCCC3)cc1	i
Cc1cc(C(=O)N2CCC3(CCC(=O)N(CCCn4ccnc4)C3)CC2)c(C)o1	6%
COc1ccc(C2NC(=O)NC(C)=C2C(=O)Nc2ccccc2)cc1OC (stereo not drawn)	-23%
CCNc1ncnc2sc3c(c12)CCN(C(=O)c1ccnn1C)C3	11µM*
O=C(NCc1ccc2c(c1)CCN2C(=O)c1ccc(F)cc1)c1ccc(Br)o1	11µM*
SMILES	Pf Dd2 inh
CCOCCn1cc(C2CCN(S(=O)(=O)c3ccc(Cl)cc3Cl)CC2)c2ccccc21	-9%
CN1CC(=O)N(c2ccccc2F)Cc2c(NCc3cccc(C(F)(F)F)c3)ncnc21	-25%
COC(=O)C(=O)N[C@H]1C[C@@H](Cc2cc(-c3ccccc3)on2)C1(C)C	i
CCCN(C)c1nccnc1OC1CCN(C(=O)c2cccc(OC)c2OC)C1 (stereo not drawn)	-30%
O=C(N[C@@H]1COCC[C@@H]1OCc1ccccc1)c1n[nH]c2c1COCC2	-6%
CCCn1cc(C(=O)N2CC[C@@](O)(COC)C(C)(C)C2)c(C)n1	2%
CCn1c(COc2ccc(Cl)cc2Cl)nc2ccccc21	-19%
Cc1ccc(CNC(=O)N2CCC3(CC2)C(C(=O)O)CC(=O)N3C)cc1 (stereo not drawn)	-10%
COc1ccc2cc(C(=O)N3CCc4nn(C)c(=O)n4CC3)[nH]c2c1	21%
Cc1ccc(F)cc1NC(=O)c1ccc(Cn2nc(N3CCN(c4ccccc4)CC3)ccc2=O)o1	11µM*
COc1ccc(-c2nccc3c(=O)cc(N4CCOCC4)oc23)cc1OC	-4%[44.1 µM]
COc1ccc(CNC(=O)c2c(Nc3ccc(OC)cc3OC)sc(C(=O)c3ccc(Cl)cc3)c2N)cc1	i
Cc1cccc(NC(=O)Nc2ccc(C)n(CC(=O)NCCN3CCCCC3)c2=O)c1	-19%
CCCN1CCN(CCCNC(=O)c2ccc3c(c2)sc2nc(-c4ccc(OC)cc4)cn23)CC1	1µM*
O=S(=O)(c1ccccc1)N1CCC(NCC2(O)CNCCOC2)CC1 (stereo not drawn)	2%
CCOc1ccc(NC(=O)Cn2cc(C(=O)C3CC3)c3ccccc32)cc1	5%
Cc1ccc(NC(=O)c2ccc3c(c2)N(C)C2CCCCN2C3=O)cc1C (stereo not drawn)	i
Cc1ccc(CN2CCC(N3CC(OCC4CC4)C34CCOCC4)CC2)s1 (stereo not drawn)	10µM*
COc1ccc(CCNC(=O)c2cc(=O)c3cc(C)cc(C)c3o2)cc1OC	7%
CCOC(=O)c1cnc2c(C)c(Cl)ccc2c1NCCc1ccc(OC)c(OC)c1	i
CN(C)C[C@@H]1CN(S(C)(=O)=O)C[C@H]1NC(=O)CN1CCOCC1	56%
COCC(=O)N[C@@H]1CN(Cc2cnn(C(C)C)c2)C[C@H]1CO	19%
O=c1[nH]c(C2CCCN(Cc3ccccc3)C2)nn1-c1ccc(Cl)cc1 (stereo not drawn)	i
CC(C)(C)C(=O)N1CCC2(CC1)Cc1ccccc1NC2=O	-8%[44.1 µM]
Cn1ncc(N2CCN(c3cc(C4CC(O)C4)nc(N)n3)CC2)cc1=O (stereo not drawn)	-18%
SMILES	Pf Dd2 inh
Cn1cc(S(=O)(=O)c2ccccc2)c(=O)c2cc(F)c(N3CCOCC3)cc21	-7%
O=C(c1ccoc1)N1CCC(Oc2ccccc2-c2nc(C3CCOCC3)no2)C1 (stereo not drawn)	i
COc1ccc(CN2CCc3nc(N4CCN(c5ccc(F)cc5)CC4)ncc3C2)c(OC)c1OC	11µM*
COc1ccc(NC(=O)c2cc3n(n2)CC(c2ccc(Cl)cc2)OC3)cc1OC (stereo not drawn)	-17%
COc1ccc(NC(=O)c2oc3ccc(S(=O)(=O)N4CCCCC4)cc3c2C)cc1Cl	11µM*
COCCC1(C(=O)O)CCCN(C(=O)N2CCN(C)CC2)C1 (stereo not drawn)	-11%
CCCNC(=O)C1CCN(C(=O)N2CC(C)Oc3ccccc32)CC1 (stereo not drawn)	11%
CCOc1cc(C(=O)N2CCC(Cc3nc(-c4ccc(F)cc4)no3)CC2)cc(OCC)c1OCC	-13%
C#C[C@H]1CN2CC[C@H]1C[C@@H]2CNC(=O)Nc1ccc(Oc2ccccc2)cc1	i
CC(=O)N1CCN(c2cc(-c3noc([C@@H]4CCCN4Cc4ccc(N(C)C)cc4)n3)ccn2)CC1	i
O=C(Nc1cnc(-c2ccc(F)cc2)nc1)c1ccco1	i
Cn1nc(C2CCN(C(=O)c3ccncc3)CC2)c2c1CCOC2	19%[5.79 µM]
CNC(=O)[C@@H]1C[C@@H](n2cc(CNC(=O)Nc3cc(F)ccc3F)nn2)CN1	-3%
Cc1cn2nc(C(=O)N3CCC(NC(=O)Cc4ccccc4C)CC3)cc2c(=O)[nH]1	i
COc1ccc(C2N=C(N)Nc3nc4ccccc4n32)c(OC)c1OC (stereo not drawn)	-20%
CCCN(C)c1nccnc1OC1CCN(C(=O)C2CCOCC2)C1 (stereo not drawn)	13%
CN(C)[C@@H]1[C@@H](NC(=O)Cn2cnc3ccsc3c2=O)[C@H]2CCO[C@H]21	1%
O=C(Nc1ccc2ncnc(N3CCCCC3)c2c1)c1ccc(F)cc1	i
COc1ccc(C(=O)NC2CCN(c3cc(-c4ccccc4)[nH]n3)C2)c(OC)c1 (stereo not drawn)	4.5µM*
O=C(CCc1ccccc1)N1CCC2(CC1)NC(=O)N(c1cccc(F)c1)N2	0%
COc1ccccc1N1CCN(S(=O)(=O)c2ccc(-c3coc(C)n3)cc2)CC1	41%

Screening data (PubChem BioAssay)
